Data on 15 compounds can be found in PubChem BioAssay (EPA / NIEHS).

Molecules are shown by their SMILES. Active and inactive are the calls of the source. How the source made its calls: active means hit-call score of the fitted dose curve at least 0.9, where 1 is the maximum; inactive means score below 0.9.

One test in a line: CCTE_Shafer_MEA_dev_burst_duration_mean: CCTE's Neural Network Formation Assay for Mean Burst Duration, Shafer Lab (AID 2284045).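 On AC50: curve fitted for loss meaning shorter burst duration than DMSO.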 Summed up:
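Rat cortical cultures, 1.5 x 10^5 cells/well with laminin drop; continuous dosing days 0–12, media plus treatment refreshed DIV 5, 9. AxIS adaptive spike detection; mean single-electrode burst duration, AUC over four recordings, negative direction vs DMSO.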
Turning to `Brc1cc(Br)c(Oc2cc(Br)c(Br)cc2Br)cc1Br`, the result was inactive.

`CC(C)O`: the compound was classed as inactive.

With `F`, the call was inactive.

With `CC(=O)N[C@@H](CC(=O)O)C(=O)O`, the compound was called inactive.

`CCCCCC=C(C)C(CC)CCO` (stereo not given): the call was inactive.

Regarding `BrC1CC(Br)CC(Br)CC(Br)CC(Br)CC(Br)C1` (stereo not given), the call was inactive.

Take `C[C@@H]1CC[C@@H](C(C)(C)O)[C@H](O)C1`: the compound was called inactive.

Consider `CC(C)c1nn(C(=O)NC(C)(C)C)c(=O)n1N`, for which the outcome was inactive.

Turning to `[O]=[V]([OH])([OH])[OH]`, the compound was classed as inactive.

As to `CCc1ccccc1`, the compound was called inactive.

Consider `CN(C)CCCn1cc(C2=C(c3c[nH]c4ccccc34)C(=O)NC2=O)c2ccccc21`, for which the compound was classed as inactive.

Take `CCCCCC(C)(CC)C(=O)NC` (stereo not given): the compound was called inactive.

Regarding `Cc1[nH]n(C)c(=O)c1C(=O)c1ccc(C(F)(F)F)cc1S(C)(=O)=O`, the compound was classed as inactive.

As to `CC(CNC(=S)[S-])NC(=S)[S-].[Zn+2]` (stereo not given), the AC50 – broadly, the midpoint of the concentration-response curve, whichever way the signal moves – was 9.67 µM (active).

Consider `C[C@@H]1CCO[C@H]2Cn3cc(C(=O)NCc4ccc(F)cc4F)c(=O)c(O)c3C(=O)N12`, for which the call was inactive.

Another test is described as follows: CCTE_Shafer_MEA_dev_interburst_interval_mean: CCTE's Neural Network Formation Assay for Mean Interburst Interval, Shafer Lab (AID 2284046).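 Further: well-mean interburst interval of bursting electrodes as AUC over four recording days; curve fitted for decrease in interburst interval relative to DMSO.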 In a few lines:
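Network formation assay in primary rat cortical cultures, exposed from DIV 0 to 12. Mean interburst interval per well, integrated as AUC over four recordings.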
`Brc1cc(Br)c(Oc2cc(Br)c(Br)cc2Br)cc1Br`: the result was inactive.

As to `CC(C)O`, the call was inactive.

As for `F`, the result was inactive.

`CC(=O)N[C@@H](CC(=O)O)C(=O)O`: the compound was called inactive.

For `CCCCCC=C(C)C(CC)CCO` (stereo not given), the compound was classed as inactive.

Turning to `BrC1CC(Br)CC(Br)CC(Br)CC(Br)CC(Br)C1` (stereo not given), the AC50 is 4.31 µM (active).

For `C[C@@H]1CC[C@@H](C(C)(C)O)[C@H](O)C1`, the compound was classed as inactive.

Turning to `CC(C)c1nn(C(=O)NC(C)(C)C)c(=O)n1N`, the call was inactive.

For the compound `[O]=[V]([OH])([OH])[OH]`, the compound was classed as inactive.

On to `CCc1ccccc1`, for which the compound was classed as inactive.

Turning to `CN(C)CCCn1cc(C2=C(c3c[nH]c4ccccc34)C(=O)NC2=O)c2ccccc21`, the call was inactive.

Turning to `CCCCCC(C)(CC)C(=O)NC` (stereo not given), the compound was classed as inactive.

For `Cc1[nH]n(C)c(=O)c1C(=O)c1ccc(C(F)(F)F)cc1S(C)(=O)=O`, the compound was classed as inactive.

For `CC(CNC(=S)[S-])NC(=S)[S-].[Zn+2]` (stereo not given), the AC50 is 50 µM (active).

Take `C[C@@H]1CCO[C@H]2Cn3cc(C(=O)NCc4ccc(F)cc4F)c(=O)c(O)c3C(=O)N12`: the concentration at half-maximal activity (AC50) was 1.74 µM (active).

Another test in a line: CCTE_Shafer_MEA_dev_inter_network_spike_interval_mean: CCTE's Neural Network Formation Assay for Mean Inter-network Spike Interval, Shafer Lab (AID 2284047). Summed up: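 Compound was given at plating to primary rat cortical neurons and renewed with full medium changes on DIV 5 and 9. Extracellular activity was recorded on days 5, 7, 9, 12; AUC values were fitted for loss relative to DMSO control.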
With `Brc1cc(Br)c(Oc2cc(Br)c(Br)cc2Br)cc1Br`, the outcome was inactive.

As to `CC(C)O`, the result was inactive.

Take `F`: the call was inactive.

With `CC(=O)N[C@@H](CC(=O)O)C(=O)O`, the compound was called inactive.

As to `CCCCCC=C(C)C(CC)CCO` (stereo not given), the call was inactive.

Take `BrC1CC(Br)CC(Br)CC(Br)CC(Br)CC(Br)C1` (stereo not given): the result was inactive.

For `C[C@@H]1CC[C@@H](C(C)(C)O)[C@H](O)C1`, the call was inactive.

`CC(C)c1nn(C(=O)NC(C)(C)C)c(=O)n1N`: the outcome was inactive.

`[O]=[V]([OH])([OH])[OH]`: the compound was classed as inactive.

Take `CCc1ccccc1`: the compound was classed as inactive.

In the case of `CN(C)CCCn1cc(C2=C(c3c[nH]c4ccccc34)C(=O)NC2=O)c2ccccc21`, the result was inactive.

`CCCCCC(C)(CC)C(=O)NC` (stereo not given): the outcome was inactive.

In the case of `Cc1[nH]n(C)c(=O)c1C(=O)c1ccc(C(F)(F)F)cc1S(C)(=O)=O`, the compound was classed as inactive.

Take `CC(CNC(=S)[S-])NC(=S)[S-].[Zn+2]` (stereo not given): the outcome was inactive.

In the case of `C[C@@H]1CCO[C@H]2Cn3cc(C(=O)NCc4ccc(F)cc4F)c(=O)c(O)c3C(=O)N12`, the call was inactive.
